Experimental data: PubChem BioAssay (NCI)
About 83,000 compounds went through this panel and 20% of them were active in at least one assay; those are over-represented in the sample as a whole.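 For each line, cells grew in 96-well plates with the test compound present at a single concentration for 48 hours.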 Unmarked numbers belong to inactive results. Active and inactive are the calls of the source. Rule for the calls: active = growth percent below 10; inactive = the rest.

What follows are compounds tested on HCT-15 colon (assay: NCI-60 one-dose screen, 48 h (100 = growth as untreated, 0 = no growth, -100 = all killed)). Settings: 10 µM unless noted.

Row | SMILES | growth
1 | COc1ccc2c(c1)NC(=O)CN2c1nc(NC2CC2)nc2ccccc12 | 10.5%
2 | Nc1c(C(=O)Nc2cccc(Cl)c2Cl)sc2nc3c(cc12)C(=O)CCC3 | 75.5%
3 | CC(=O)Nc1ccc(S(=O)(=O)N2C(=O)CCC2C(=O)Nc2ccc(Br)cc2)cc1 (stereo not drawn) | 7.48% (active)
4 | Nc1nc(-c2cc3ccccc3o2)cc(=O)c(=O)[nH]1 | 103%
5 | Cc1nn(-c2ccc(Cl)cc2)c(=O)n1CCOc1ccccc1Cl | 110%
6 | Cc1cc(C(=O)CSc2nc3ccccc3c(=O)[nH]2)c(C)n1C | 104%
7 | Cc1ccc(C2=NN(c3ccc(S(=O)(=O)NC(=O)NCc4ccccc4)cc3)C(c3ccc(N(C)C)cc3)C2)c(C)c1 (stereo not drawn) | 32.6%
8 | O=C(/C=C/CN1CCOCC1)Nc1cc2c(Nc3cccc(Cl)c3F)ncnc2cc1OCCOC(F)F | 69.2%
9 | COc1ccc(/C(=N/O)c2cc(OC)c(OC)c(OC)c2)c(OC)c1N | 24.5%
10 | O=[N+]([O-])c1ccc(S(=O)(=O)N2CCN(c3ccnc4cc(Cl)ccc34)CC2)c([N+](=O)[O-])c1 | 66.6%
11 | Cc1cc(N/C=c2\sc3ncnn3c2=O)no1 | 94.6%
12 | O=C(Nc1ccc(F)c(Cl)c1)c1n[nH]c(=O)c2ccccc12 | 89.6%
13 | O=C(CCCn1c(=O)c2sc3ccccc3c2n2nnc(-c3ccccc3)c12)NCCc1cnc[nH]1 | -63.1% (active)
14 | CC1=C(C#N)C(C)(C)C(C#N)=C(C)N1 | 98.6%
15 | COc1cc(CCn2nnc3c(Nc4ccc(N5CCOCC5)cc4)ncnc32)cc(OC)c1 | 93.6%
16 | COc1ccc(-c2cn[nH]c2-c2cc(OC)c3c(c2)OCO3)cc1 | 18.6%
17 | Cc1ccc(OCCn2c(C)nn(-c3ccc(Cl)cc3)c2=O)cc1 | 111%
18 | O=C(Nc1ccc(I)cc1)c1cc([N+](=O)[O-])ccc1O | 36.7%
19 | O=C(NNC(=S)Nc1ccccc1)c1ccccn1 | 22.8%

Row | SMILES | growth
20 | COc1ccc(-c2cn[nH]c2-c2cc(OC)c3c(c2)OCCO3)cc1 | 20.7%
21 | COc1cc(Cn2c(SCCC(=O)Nc3ccc(F)cc3)nc3ccccc3c2=O)cc(OC)c1OC | 79%
22 | COc1cc(-c2cc(/C=C3\CCCCC3=O)[nH]n2)cc(OC)c1OC | 94.1%
23 | Cc1ccc(S(=O)(=O)NCCCNc2nccc(-c3c(-c4ccccc4)nc4sccn34)n2)cc1 | 47%
24 | O=C1C2=C(C(=O)c3c(O)ccc(O)c31)N(c1cccnc1)Cc1ccccc1O2 | -32.8% (active)
25 | COc1ccc(NC(=O)CSc2nc3ccc(Cl)cc3c(=O)n2-c2ccccc2C(F)(F)F)c(OC)c1OC | 97.8%
26 | CC(C)C[C@H](NC(=O)[C@@H](Cc1ccccc1)n1ccc(Nc2ccccc2)cc1=O)B(O)O | 28.9%
27 | Cc1cccc(NC(=O)c2sc3nc4c(cc3c2N)CCCC4)c1 | 23.9%
28 | O=c1oc2c([nH]c3ccc4ccccc4c32)c2ccccc12 | 105%
29 | CC1CCc2c(sc(NC(=O)CSc3nnc4ccccn34)c2C(N)=O)C1 (stereo not drawn) | 106%
30 | CC1Cc2c(N(C)C)ncnc2N(C)c2ccc(Cl)cc21 (stereo not drawn) | 18.8%
31 | CCC(=O)Oc1cc(/C=C/C(=O)O[C@H]2C[C@H]3CN4CCc5c([nH]c6cc(OC)ccc56)[C@@H]4C[C@@H]3[C@@H](C(=O)OC)[C@@H]2OC)ccc1OC | 59.8%
32 | CN(C)C/C=C/C(=O)Nc1cc2c(Nc3cccc(Cl)c3F)ncnc2cc1OCCOC(F)F | 21.8%
33 | O=C1Nc2cc(Cl)ccc2Oc2cc(Oc3ccccc3)ccc21 | 46.7%
34 | c1cncc(CNc2ccccc2-c2nnc(Nc3ccc4c(c3)OCCO4)o2)c1 | 19%
35 | COC1=CC(c2ccc[nH]2)=N/C1=C\c1[nH]c(C)c(C(=O)CCCCC(=O)Oc2ccc3c(c2)CCC2C3CC[C@]3(C)[C@@H](O)CC[C@@H]23)c1C (stereo partly drawn) | 37.1%
36 | COc1ccc(/C=c2\sc3n(c2=O)C2C(NN=3)N(C)C(=O)N2C)cc1 (stereo not drawn) | 28.5%
37 | Cc1sc(N=Nc2ccc(N(C)C)cc2)[n+]([O-])c1C | 100%
38 | COc1cc(/C=C/C(=O)c2ccccc2O)ccc1OCCCOc1cc2c(cc1OC)C(=O)N1CCC[C@H]1C=N2 | -3.51% (active)
